# Reference: PubChem BioAssay AID2551 (National Center for Advancing Translational Sciences (NCATS), 2010)
# Out of some 310,000 compounds screened, about 17,000 (5.5%) were called active. About 11% were inconclusive and are not listed. Calls come from the whole dose curve; as a rule, active = well fitted inhibition curve with a large enough effect; inconclusive = small, poorly fitted or top-dose-only effect, or effect the other way; inactive = no such curve, though single readings can be large or run the other way. The entries come from a sample that favours actives as a whole.
# Target: Nuclear receptor ROR-gamma (Mus musculus) (UniProt P51450)
# Sequence (P51450 whole entry, looked up): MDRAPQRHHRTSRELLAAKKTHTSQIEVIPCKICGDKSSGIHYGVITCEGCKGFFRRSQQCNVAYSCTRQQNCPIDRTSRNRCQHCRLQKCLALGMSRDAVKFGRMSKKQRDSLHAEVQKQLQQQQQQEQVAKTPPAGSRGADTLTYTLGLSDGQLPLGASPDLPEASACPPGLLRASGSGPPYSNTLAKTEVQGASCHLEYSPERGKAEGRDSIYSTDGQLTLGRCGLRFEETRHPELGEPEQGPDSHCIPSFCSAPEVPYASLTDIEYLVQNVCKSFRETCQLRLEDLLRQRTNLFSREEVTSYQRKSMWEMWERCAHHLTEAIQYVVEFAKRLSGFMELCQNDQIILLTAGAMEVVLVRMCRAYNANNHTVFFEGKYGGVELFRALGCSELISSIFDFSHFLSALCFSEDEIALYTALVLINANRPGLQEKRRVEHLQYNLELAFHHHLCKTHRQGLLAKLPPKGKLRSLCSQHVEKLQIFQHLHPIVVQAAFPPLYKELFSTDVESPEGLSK
# Assay: qHTS for inhibitors of ROR gamma transcriptional activity; note: nearly all actives have a fitted effect of over 60% in size
# Conditions: Drosophila S2 Gal4-RORgamma UAS-luciferase reporter, 20 h; series mostly up to 53.6 µM; activity change, negative = inhibition: at the top concentration
# How it was run: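 Compounds are pin-transferred onto Drosophila Schneider cells expressing a copper-inducible Gal4–ROR gamma transactivation domain fusion. After 1 hr, copper sulfate is added to 700 uM final; luciferase is read 20 hr later.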
# % is set by controls: 0 for no effect and ±100 for the full control effect; potency is the fitted concentration of half-maximal effect.
SMILES,"activity change, negative = inhibition",Potency
COC(=O)c1cc(NS(=O)(=O)c2ccc3c(c2)c(=O)n(C)c(=O)n3C)cc(C(=O)OC)c1,-6.7% (inactive),
O=C1COc2ccc(S(=O)(=O)NCCc3ccc(Cl)cc3)cc2N1,-15.2% (inactive),
CCOC(=O)N1CCN(S(=O)(=O)N2CCCC(C(=O)NCCCN3CCC(C)CC3)C2)CC1 (configuration not stated),-6.51% (inactive),
CC(=O)N1CCOc2ccc(S(=O)(=O)N3CCC(C(=O)Nc4ccccc4F)CC3)cc21,3.01% (inactive),
CCC(=O)Nc1ccc(-c2ccc(N3CCCCC3)nn2)cc1,,4.47 µM (active)
Cc1nn2c3ccccc3nc2n(C)c1=O,-32% (inactive),
CCOc1ccccc1NS(=O)(=O)c1c[nH]c(C(=O)OC)c1,-1.36% (inactive),
CCNC(=O)N1c2ccccc2Sc2ccccc21,7.49% (inactive),
COc1cc2c(C(=O)N(C)c3cc(Cl)ccc3OC)cn(C)c(=O)c2cc1OC,18.1% (inactive),
CC1CN(CC(=O)NC(C)c2ccccc2)CC(C)O1 (configuration not stated),-6.55% (inactive),
CCOC(=O)c1c(C)[nH]c2c1-c1ccccc1C(=O)C2=O,,3.55 µM (active)
COc1ccc(Cn2c(=S)[nH]c3cc(C(=O)NCCCN4CCOCC4)ccc3c2=O)cc1,-17.8% (inactive),
COc1ccc(CCN(C)C(=O)C23CC4CC(CC(Cl)(C4)C2)C3)cc1OC,12.2% (inactive),
CC(C)NS(=O)(=O)c1ccc(OCC(=O)NC2CCCCCC2)cc1,-17.8% (inactive),
CCOC(=O)C1C(c2ccc(O)cc2)NC(=O)NC1(O)C(F)(F)F (configuration not stated),1.82% (inactive),
Cc1cc(/C=N/Nc2ccc([N+](=O)[O-])cn2)c(C)n1-c1cccc(C(=O)O)c1,18.9% (inactive),
Cc1ccc(-c2ccc(/C=N/NC(=O)CN3CCOCC3)o2)cc1[N+](=O)[O-],-112% (inactive),
S=c1nc(C23CC4CC(CC(C4)C2)C3)nc2sccn12,,7.94 µM (active)
c1cnc(N2CCN(c3ccc4ccccc4n3)CC2)nc1,-20.4% (inactive),
C=CCNC(=S)NNC(=O)c1cc(Cl)ccc1OC,27.5% (inactive),
O=C(Nc1ccc2nccnc2c1)c1ccco1,43% (inactive),
Cc1cc(-c2nnc(SCC(=O)Nc3ccc(S(N)(=O)=O)cc3)n2N)n[nH]1,-28.9% (inactive),

SMILES,"activity change, negative = inhibition",Potency
O=C1/C(=C/c2ccc3c(c2)OCO3)Oc2cc(OCC(=O)N3CC(O)C[C@H]3C(=O)O)ccc21 (some centres not stated),-19.9% (inactive),
CC(C)OCCCNC(=O)CN1C(=O)/C(=C/c2ccccc2F)Oc2ccccc21,-0.186% (inactive),
CC1(C)Cc2c(sc(NC(=O)C(=O)NCC3CCCO3)c2C(=O)O)CO1 (configuration not stated),-26% (inactive),
O=C1CN(C(=O)c2ccccc2F)C(c2ccc(F)cc2)c2cc(F)ccc2N1 (configuration not stated),24.6% (inactive),
Cc1cc(C)c2nc(N(CCN(C)C)C(=O)/C=C/c3cccs3)sc2c1,-0.19% (inactive),
CC(C)(C)n1nnnc1C(c1ccc2ncccc2c1)N1CCSCC1 (configuration not stated),,10 µM (active)
COc1ccc2oc(=N)c(C(=O)Nc3ccc(Br)cc3)cc2c1,-1.56% (inactive),
Cc1cc2[nH]ncc2cc1NC(=S)NC(=O)c1ccccc1,-29.8% (inactive),
C/C(=N\NC(=O)c1cc(-c2ccc(O)cc2)nc2ccccc12)c1cccnc1,-37.7% (inactive),
COc1ccc(NC(=O)Cn2ncn3c(cc4ccccc43)c2=O)c(OC)c1OC,5.63% (inactive),
S=C(NCCc1ccccc1)NCC1CCCO1 (configuration not stated),,12.6 µM (active)
CC(C)c1ccc(NC(=S)NNc2ccc(Cl)c(C(=O)O)c2)cc1,-2.28% (inactive),
COc1ccc(-c2n[nH]c(C)c2-c2ccccc2OC)c(O)c1,,8.91 µM (active)
CCOC(=O)CSc1nc(N2CCOCC2)c2c(c1C#N)CC(C(C)C)OC2 (configuration not stated),26.6% (inactive),
Clc1ccc2nc(-c3ccccc3)nc(C(Cl)Cl)c2c1,26.6% (inactive),
C[C@H](NC(=O)[C@@H]1Cc2ccccc2CN1C(=O)OC(C)(C)C)C(=O)NC1CCCC1,4.46% (inactive),
CCN(C(=O)CSc1nnc(-c2ccncc2)o1)c1ccccc1,-0.118% (inactive),
O=C(N/N=C/c1cc(Cl)cc([N+](=O)[O-])c1O)C(O)(c1ccccc1)c1ccccc1,,1 µM (active)
COC(=O)Nc1ccc(S(=O)(=O)Nc2cc(OC)nc(OC)n2)cc1,6.6% (inactive),
Cc1csc(NC(=S)Nc2cccc(Cl)c2)n1,,0.708 µM (active)
COc1cccc(NC(=O)c2ccccc2N(Cc2ccccc2)S(C)(=O)=O)c1,1.83% (inactive),
Cc1ccc(NC(=O)CN(C)C(=O)COC(=O)C(C)(C)Oc2ccc(Cl)cc2)cc1,6.56% (inactive),

SMILES,"activity change, negative = inhibition",Potency
CSc1ccc(S(=O)(=O)N2CCC(C(=O)NCc3ccncc3)CC2)cc1,18.3% (inactive),
COc1ccc(CCNC(=O)Cc2ccc(C)cc2)cc1OC,-20.3% (inactive),
Cc1ccc(CCNC(=O)c2ccc3nc4ccccc4c(=O)n3c2)cc1,2.06% (inactive),
Clc1cccc(N=C2NN=C(c3ccc4c(c3)OCCO4)CS2)c1,-31.8% (inactive),
COc1ccc(-c2nnc(SCC(=O)NC3CCCCC3)o2)cc1OC,-18.5% (inactive),
Cc1ccc2c(c1)N(CC(=O)N1CCC(C)CC1)C(=O)c1cccnc1O2,1.07% (inactive),
COc1ccc(CCC(C)N2CCc3ccccc3C2)cc1 (configuration not stated),9.94% (inactive),
Cc1cc(C(C)(C)C)n2nc(C)c(-c3ccccc3)c2n1,-8.83% (inactive),
CC(=O)N/N=C/c1cc2c(cc1[N+](=O)[O-])OCO2,-16.9% (inactive),
CC(=O)Nc1cccc(C(=O)Nc2nc(C)cs2)c1,5.23% (inactive),
Cc1ccc(C2NC(=S)NC3=C2N2CCC3CC2)cc1 (configuration not stated),,11.2 µM (active)
CCCS(=O)(=O)Nc1ccc(-c2cn3c(n2)SCC3)cc1,5.34% (inactive),
CCn1c(=O)cc(OCC(=O)NCCCN2CCN(c3cccc(Cl)c3)CC2)c2ccccc21,-17.4% (inactive),
CN1C(=O)[C@H]2[C@@H](C3CC3)N3C(=O)CN(Cc4ccccc4)C(=O)[C@@]3(C)[C@H]2C1=O,-0.788% (inactive),
COC(=O)c1ccc(CSc2ccccc2C)o1,23.7% (inactive),
Cc1ccnc2nc(C(=O)Nc3nnc(-c4ccccc4)o3)nn12,,11.2 µM (active)
O=C(c1cn(-c2ccccc2)nc1-c1cc2ccccc2oc1=O)N1CCOCC1,-6.26% (inactive),
COc1cc2ccccc2cc1C(=O)N(CCN(C)C)c1nc2c(F)cccc2s1,-22.6% (inactive),
O=C(NC1CCCC1)C(=O)c1c[nH]c2ccccc12,-36.6% (inactive),
COc1ccc(C(=O)c2c(C)c(CCC#N)n3ccccc23)c(OC)c1,3.97% (inactive),
O=C1NC(c2cccc(Cl)c2)Nc2ccccc21 (configuration not stated),19.6% (inactive),
CCCC(=O)N1CCC(CCC(=O)NC2CC2)CC1,-12.6% (inactive),

SMILES,"activity change, negative = inhibition",Potency
Nc1ccc(-c2sc(N)nc2-c2ccccc2)cc1,-17.2% (inactive),
CN(C(=O)c1ccno1)c1nnc(-c2cccnc2)s1,7.53% (inactive),
COc1ccccc1NC(=O)C1=C(C)Nc2ncnn2C1c1ccc(C)o1 (configuration not stated),-5.98% (inactive),
CCCN1CNC(=S)N(CCc2ccccc2)C1,,3.98 µM (active)
O=C(Nc1nnc(C2COc3ccccc3O2)o1)c1ccc(F)cc1 (configuration not stated),,0.562 µM (active)
COc1ccc(CNC2CCCCC2)cc1,-10.4% (inactive),
COc1ccc2c3c(c(=O)oc2c1)C1O[C@](CCCCN2C(=O)c4ccccc4C2=O)(Cc2c1ccc1ccccc21)O3,-28.3% [at 10 µM] (inactive),
COC(=O)C1=C(C)N(C)C(=S)NC1c1cc(OC)ccc1OC (configuration not stated),,15.8 µM (active)
CCOc1cc(C)c(S(=O)(=O)NCc2ccccn2)cc1C,-29.6% [at 1.91 µM] (inactive),
Cc1cc(C)n(CCC(=O)N2CCN(S(=O)(=O)c3ccc(C)c(C)c3)CC2)n1,-23.4% (inactive),
Cc1cccc(NC(=S)NCCN(C2CCCCC2)C2CCCC2)c1,,8.91 µM (active)
Cc1cn([C@H]2CC(F)[C@@H](CO)O2)c(=O)[nH]c1=O (some centres not stated),-17.9% (inactive),
Cc1ccc2c(=O)cc(C(=O)NCCc3ccc(S(N)(=O)=O)cc3)oc2c1C,-29% (inactive),
Nc1cc(N)nc(SCc2cccc(F)c2)n1,19.2% (inactive),
COc1ccc(-n2cc(CN(C)Cc3n[nH]c(=O)[nH]3)c(-c3cccc(F)c3)n2)cc1,23% (inactive),
COc1ccc2[nH]c(=O)c(C3c4cc(OC)c(OC)cc4CCN3C(=O)c3ccco3)cc2c1 (configuration not stated),-0.908% (inactive),
O=S(=O)(NCc1cccnc1)c1ccc(Br)s1,12.6% (inactive),
COc1ccc(NC(=O)c2sc3nc(C)nc(N4CCN(c5ccccn5)CC4)c3c2C)c(OC)c1,-30.6% (inactive),
Cc1cc(C)c2nc(NC(=O)c3ccc4c(c3)OCO4)sc2c1,,0.251 µM (active)
Cc1ccc(NC(=O)COc2ccc(/C=N\NC(=O)c3cccnc3)cc2)cc1C,8.19% (inactive),
COC(=O)CSc1nc2ccccc2c(=O)n1Cc1ccccc1,-3.52% (inactive),
O=C(CNC(=O)C1COc2ccccc2O1)N/N=C/c1cc(Br)c(O)c(Br)c1 (configuration not stated),1.65% (inactive),

SMILES,"activity change, negative = inhibition",Potency
COc1ccc(/C=N/Nc2nc(-c3ccc(C)cc3)c(C#N)c(=O)[nH]2)cc1,20.4% [at 1.91 µM] (inactive),
CCOC(=O)C(C)Sc1nc2ccccc2c(=O)n1CC1CCCCC1 (configuration not stated),13.1% (inactive),
CN(C(=O)COc1ccccc1)c1nnc(-c2ccncc2)s1,-43.6% (inactive),
Cc1ccc(Sc2cc(C(=O)c3ccccc3C(=O)O)ccc2[N+](=O)[O-])cc1,13% (inactive),
CCCCSc1nnc(-c2ccc(NC(=O)CC)cc2)n1C,27.9% (inactive),
COC(CNC(=O)c1ccc2c(c1)ncn2-c1cc(C)cc(C)c1)OC,9.19% (inactive),
CCNC(=O)N1CCCC(C(=O)c2ccc(-c3ccccc3)cc2)C1 (configuration not stated),41.7% (inactive),
Cc1ccc(NC(=S)Nc2ncccc2C)c(C)c1,,4.47 µM (active)
CC1(C)C(c2cccs2)=[N+]([O-])C2(CCCCC2=O)N1O (configuration not stated),-25.3% (inactive),
CCc1ccc(N(CC(=O)NCc2cccnc2)S(=O)(=O)c2ccccc2)cc1,,14.1 µM (active)
COc1ccccc1C(=O)N/C(=C/c1ccc2c(c1)OCO2)C(=O)Nc1cccc(C(=O)O)c1,5.47% (inactive),
O=C(NCc1nnc(SCC(=O)N2CCCCCC2)o1)c1ccc(F)cc1,-17.1% (inactive),
COc1ccc(CC(=O)Nc2nc3n(n2)C(c2ccccc2)CC(=O)N3)cc1OC (configuration not stated),-4.03% (inactive),
CN(C)S(=O)(=O)c1cccc(NC(=O)Cc2ccsc2)c1,16.2% (inactive),
O=C(NNc1ccccn1)c1ccc(Cl)nc1,,12.6 µM (active)
Oc1c(C(c2ccccn2)N2CCOCC2)ccc2cccnc12 (configuration not stated),,1.26 µM (active)
CCCCN(CCCC)CCNC(=O)CN1C(=O)COc2ccc(S(=O)(=O)N3CCOCC3)cc21,-12.1% (inactive),
CC(=O)NCC(=O)NC1CCCc2c1cnn2-c1ccccc1F (configuration not stated),11.1% (inactive),
COc1cccc(NC(=S)NCc2ccco2)c1,,11.2 µM (active)
